# Reference: PubChem BioAssay
# Calls of active or inactive are those of the source.
# Key:
# [1] = binders of probe aFSTL3 on microarray, primary screen, stem cell growth factor project, biochemical, small-molecule microarray, fluorescence 635/667 (AID 1064); conditions: higher = more signal;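 also: measures binding of the biotinylated anti-FSTL3 antibody to printed compounds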
# [2] = binders from COS7 lysate, DM2A8 probe, primary screen, torsin A project, cell lysate, small-molecule microarray, fluorescence 635/667 (AID 1065); conditions: higher = more signal, COS7 lysate expressing mutant human TOR1A
# [3] = binders of probe aFGF2 on microarray, primary screen, stem cell growth factor project, biochemical, small-molecule microarray, fluorescence 635/667 (AID 1067); conditions: higher = more signal;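 also: measures binding of biotinylated aFGF2 protein to printed compounds on slides; z-score merges feature fluorescence and signal-to-noise across triplicate slides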
# [4] = binders of probe aFGF10 on microarray, primary screen, stem cell growth factor project, biochemical, small-molecule microarray, fluorescence 635/667 (AID 1071); conditions: higher = more signal;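 also: score merges 667 nm spot intensity and signal to noise from triplicate slides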
# [5] = molecular target: Neurogenic locus notch homolog protein 2 (Homo sapiens) (UniProt Q04721); assay: Notch2 binders on small-molecule microarrays, primary screen, biochemical, small-molecule microarray, 635 nm fluorescence, stem cell growth factors (AID 1073); conditions: Notch2 binding, higher = more signal
# [6] = molecular target: Pro-neuregulin-1, membrane-bound isoform (Homo sapiens) (UniProt Q02297); assay: NRG1 binders on small-molecule microarrays, primary screen, psychiatric disease protein project, biochemical, small-molecule microarray, fluorescence 635/667 (AID 1075); conditions: NRG1 binding, 635 nm fluorescence, higher = more signal;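 also: score combines 667 nm spot fluorescence with signal to noise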
# [7] = system: Neuregulin-1 EGF-like domain; assay: binders of neuregulin-1 EGF-like domain, primary screen, biochemical, small-molecule microarray, 635 nm fluorescence (AID 1081); conditions: small-molecule microarray binding, higher = more signal;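 also: binding of the protein to compounds printed on small-molecule microarray slides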
# [8] = FRG1 promoter luciferase signal modulators, primary screen, FRG1 inhibition for FSHD, cell-based, C2C12 myotubes, firefly/Renilla luciferase, luminescence (AID 1084); conditions: higher = more signal, called active from +8 up or from −8 down
# [9] = binders of probe aFST on microarray, primary screen, stem cell growth factor project, biochemical, small-molecule microarray, fluorescence 635/667 (AID 1086); conditions: higher = more signal;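 also: score merges 667 nm fluorescence with signal-to-noise of each printed compound spot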
# [10] = binders of probe aHhip on microarray, primary screen, stem cell growth factor project, biochemical, small-molecule microarray, fluorescence 635/667 (AID 1087); conditions: higher = more signal;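 also: score merges spot fluorescence at 667nm with spot signal to noise ratio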
# [11] = system: PRMT1 (protein arginine N-methyltransferase 1); assay: PRMT1 binders on small-molecule microarrays, primary screen, biochemical, small-molecule microarray, 635 nm fluorescence (AID 1088); conditions: small-molecule microarray binding, higher = more signal;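 also: binding of Prmt1 protein to compounds spotted on small-molecule microarray slides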
# [12] = yeast growth modulation, basal conditions, primary screen, YJM789 clinical isolate, OD600, 24 h (AID 1089);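 also: growth of clinical yeast isolate S. cerevisiae YJM 789 seeded 1000 cells per well; test concentration not given here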; conditions: S. cerevisiae YJM789 growth, higher = more signal, called active from +8 up or from −8 down
# [13] = fission yeast growth modulation, primary screen, strain 972, OD600, 24 h, no modulator (AID 1090);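 also: basal condition with compound alone and no growth modifier present; test concentration not given here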; conditions: S. pombe 972 growth, higher = more signal, called active from +8 up or from −8 down
# [14] = S. cerevisiae growth modulation with rapamycin, primary screen, strain BY4716, OD600, 96 h (AID 1091); conditions: higher = more signal, called active from +8 up or from −8 down; also: test concentration not given here
# [15] = molecular target: Torsin-1A-interacting protein 2 (Homo sapiens) (UniProt Q8NFQ8); assay: LULL1 binders on small-molecule microarray, primary screen, cell lysate, human LULL1 lysate, 635/667 nm fluorescence (AID 1092); conditions: hLULL1 lysate binding, 635 nm fluorescence, higher = more signal;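 also: probe is lysate of COS7 cells overexpressing human LULL1; score merges per-feature 667 nm fluorescence with signal-to-noise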
# [16] = E. coli growth modulation, two-sided OD650, primary screen, E. coli filamentation project, strain DRC41, 24 h (AID 1093); conditions: OD650, 24 h, higher = more signal, called active from +8 up or from −8 down;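 also: MC1000 strain lacking acrAB efflux and sulA so SOS filamentation is blocked; test concentration not given here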
# [17] = small-molecule microarray binders of probe aLefty2, primary screen, biochemical, biotinylated probe, 635/667 nm fluorescence (AID 1094); conditions: higher = more signal;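 also: score merges spot fluorescence near 667 nm with spot signal-to-noise ratio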
# [18] = system: Noggin (protein binding on small-molecule microarray); assay: Noggin binders on small-molecule microarray, primary screen, biochemical, 635/667 nm fluorescence (AID 1095); conditions: 635 nm fluorescence, higher = more signal;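 also: score merges 667 nm feature fluorescence with signal to noise over triplicate slides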
# [19] = molecular target: Neurogenic locus notch homolog protein 3 (Homo sapiens) (UniProt Q9UM47); assay: NOTCH3 binders on small-molecule microarray, primary screen, biochemical, 635/667 nm fluorescence (AID 1096); conditions: NOTCH3 binding, 635 nm fluorescence, higher = more signal
# [20] = small-molecule microarray binders of probe aEGFR, primary screen, biochemical, biotinylated probe, 635/667 nm fluorescence (AID 1097); conditions: higher = more signal;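 also: probe is a biotinylated anti-EGFR antibody binding compounds printed on slides; score combines fluorescence near 667 nm and signal to noise of each spot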
# Neurogenic locus notch homolog protein 2 (Homo sapiens), sequence (Q04721 whole entry, looked up, canonical isoform): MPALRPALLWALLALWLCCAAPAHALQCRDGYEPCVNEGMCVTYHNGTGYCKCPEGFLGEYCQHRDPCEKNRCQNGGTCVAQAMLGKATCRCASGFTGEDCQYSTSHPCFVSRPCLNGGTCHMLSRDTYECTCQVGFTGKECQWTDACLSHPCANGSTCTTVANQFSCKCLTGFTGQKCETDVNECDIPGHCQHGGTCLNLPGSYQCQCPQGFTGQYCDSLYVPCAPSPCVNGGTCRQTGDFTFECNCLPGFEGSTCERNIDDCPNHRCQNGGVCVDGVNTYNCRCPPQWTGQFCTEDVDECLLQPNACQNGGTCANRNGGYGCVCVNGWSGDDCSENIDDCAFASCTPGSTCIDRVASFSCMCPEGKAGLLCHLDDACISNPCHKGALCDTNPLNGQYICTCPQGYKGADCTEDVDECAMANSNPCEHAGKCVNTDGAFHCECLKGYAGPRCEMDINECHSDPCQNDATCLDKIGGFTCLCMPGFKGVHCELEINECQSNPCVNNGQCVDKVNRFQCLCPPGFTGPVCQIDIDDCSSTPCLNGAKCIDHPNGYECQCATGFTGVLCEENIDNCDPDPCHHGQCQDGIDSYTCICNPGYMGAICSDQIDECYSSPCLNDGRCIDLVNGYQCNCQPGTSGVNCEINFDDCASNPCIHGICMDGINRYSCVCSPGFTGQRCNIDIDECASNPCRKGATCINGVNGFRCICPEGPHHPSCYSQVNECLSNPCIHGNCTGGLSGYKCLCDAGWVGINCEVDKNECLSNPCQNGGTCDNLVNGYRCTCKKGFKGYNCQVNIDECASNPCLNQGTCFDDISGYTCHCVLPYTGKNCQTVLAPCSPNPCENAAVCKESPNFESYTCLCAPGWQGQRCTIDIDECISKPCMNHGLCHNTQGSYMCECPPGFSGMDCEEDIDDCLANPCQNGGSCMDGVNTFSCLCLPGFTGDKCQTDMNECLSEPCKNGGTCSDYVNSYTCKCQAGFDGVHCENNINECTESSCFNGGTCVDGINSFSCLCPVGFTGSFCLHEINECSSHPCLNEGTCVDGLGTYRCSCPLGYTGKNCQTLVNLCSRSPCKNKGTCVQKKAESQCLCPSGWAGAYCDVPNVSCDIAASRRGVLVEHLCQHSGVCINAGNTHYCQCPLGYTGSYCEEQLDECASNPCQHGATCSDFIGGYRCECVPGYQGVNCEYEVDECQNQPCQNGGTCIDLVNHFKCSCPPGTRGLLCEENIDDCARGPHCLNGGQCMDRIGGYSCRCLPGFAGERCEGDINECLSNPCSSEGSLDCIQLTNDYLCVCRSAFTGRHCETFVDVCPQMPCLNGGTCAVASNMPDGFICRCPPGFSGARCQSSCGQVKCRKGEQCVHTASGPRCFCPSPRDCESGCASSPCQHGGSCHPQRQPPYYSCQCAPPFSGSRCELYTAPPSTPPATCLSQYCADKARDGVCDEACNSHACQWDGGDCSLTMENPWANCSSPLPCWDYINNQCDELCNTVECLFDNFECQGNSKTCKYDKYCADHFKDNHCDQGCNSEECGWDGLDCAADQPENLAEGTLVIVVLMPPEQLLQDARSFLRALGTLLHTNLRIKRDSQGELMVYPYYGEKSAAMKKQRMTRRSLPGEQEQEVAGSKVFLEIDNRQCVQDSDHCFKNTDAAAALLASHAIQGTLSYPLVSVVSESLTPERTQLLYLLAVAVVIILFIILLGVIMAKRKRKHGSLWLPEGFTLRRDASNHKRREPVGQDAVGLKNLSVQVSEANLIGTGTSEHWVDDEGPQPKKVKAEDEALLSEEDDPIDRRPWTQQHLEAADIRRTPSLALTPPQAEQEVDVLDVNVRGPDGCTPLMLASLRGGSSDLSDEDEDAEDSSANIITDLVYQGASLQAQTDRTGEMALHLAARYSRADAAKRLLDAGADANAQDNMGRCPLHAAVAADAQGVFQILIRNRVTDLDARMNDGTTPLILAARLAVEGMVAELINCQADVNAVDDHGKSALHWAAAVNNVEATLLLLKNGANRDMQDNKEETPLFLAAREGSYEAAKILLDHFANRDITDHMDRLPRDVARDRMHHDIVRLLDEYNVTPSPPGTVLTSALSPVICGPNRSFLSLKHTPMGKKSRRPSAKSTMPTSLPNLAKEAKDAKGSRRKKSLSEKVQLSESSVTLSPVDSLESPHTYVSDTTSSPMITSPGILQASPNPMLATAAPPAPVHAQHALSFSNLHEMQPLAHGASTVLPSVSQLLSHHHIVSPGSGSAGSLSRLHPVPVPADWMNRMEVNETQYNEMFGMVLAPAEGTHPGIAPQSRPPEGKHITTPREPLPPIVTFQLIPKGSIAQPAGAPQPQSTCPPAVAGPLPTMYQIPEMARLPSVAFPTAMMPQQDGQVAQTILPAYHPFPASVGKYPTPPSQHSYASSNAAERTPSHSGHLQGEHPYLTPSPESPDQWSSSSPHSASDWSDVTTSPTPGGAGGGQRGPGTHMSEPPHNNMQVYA
# Pro-neuregulin-1, membrane-bound isoform (Homo sapiens), sequence (Q02297 whole entry, looked up, the tested form may be a part, canonical isoform): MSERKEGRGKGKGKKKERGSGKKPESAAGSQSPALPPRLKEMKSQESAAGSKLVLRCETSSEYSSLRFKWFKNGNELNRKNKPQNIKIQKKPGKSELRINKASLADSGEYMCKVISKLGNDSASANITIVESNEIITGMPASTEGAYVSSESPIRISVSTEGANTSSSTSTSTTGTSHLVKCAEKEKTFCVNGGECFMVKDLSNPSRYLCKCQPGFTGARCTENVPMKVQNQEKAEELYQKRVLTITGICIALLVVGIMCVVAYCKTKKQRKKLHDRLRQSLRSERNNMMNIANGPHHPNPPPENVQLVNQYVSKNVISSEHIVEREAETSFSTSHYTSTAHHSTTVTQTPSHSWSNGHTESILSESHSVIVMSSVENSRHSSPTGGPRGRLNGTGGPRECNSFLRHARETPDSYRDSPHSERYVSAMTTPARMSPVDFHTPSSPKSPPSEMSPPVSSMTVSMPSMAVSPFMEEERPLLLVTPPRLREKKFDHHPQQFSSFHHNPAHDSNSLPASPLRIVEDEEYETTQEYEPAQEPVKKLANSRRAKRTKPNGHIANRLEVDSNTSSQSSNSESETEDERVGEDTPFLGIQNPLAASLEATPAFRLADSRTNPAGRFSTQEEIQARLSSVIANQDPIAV
# Torsin-1A-interacting protein 2 (Homo sapiens), sequence (Q8NFQ8 whole entry, looked up): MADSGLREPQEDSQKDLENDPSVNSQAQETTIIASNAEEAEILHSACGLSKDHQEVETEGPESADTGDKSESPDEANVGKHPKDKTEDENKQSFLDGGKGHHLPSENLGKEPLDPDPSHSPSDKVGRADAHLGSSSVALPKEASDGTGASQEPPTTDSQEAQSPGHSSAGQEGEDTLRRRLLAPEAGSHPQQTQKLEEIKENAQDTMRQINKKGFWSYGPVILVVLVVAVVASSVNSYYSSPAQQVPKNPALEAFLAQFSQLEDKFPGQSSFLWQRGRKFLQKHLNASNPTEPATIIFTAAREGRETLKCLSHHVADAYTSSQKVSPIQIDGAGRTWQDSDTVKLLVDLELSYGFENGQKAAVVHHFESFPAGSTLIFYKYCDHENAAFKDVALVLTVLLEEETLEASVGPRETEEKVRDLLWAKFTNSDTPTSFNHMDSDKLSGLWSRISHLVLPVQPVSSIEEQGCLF
structure (smiles),measurement,setting,value
CON=C1c2cc(OC)ccc2O[C@H](c2cccc(OC)c2)[C@H]1O,composite z-score,[1],-0.289
same,composite z-score,[2],0.707
same,composite z-score,[3],-0.0473
same,composite z-score,[4],0.492
same,composite z-score,[5],0.385
same,composite z-score,[6],0.247
same,composite z-score,[7],0.945
same,z-score,[8],5.9 (inactive)
same,composite z-score,[9],0.583
same,composite z-score,[10],0.0053
same,composite z-score,[11],-0.0242
same,z-score,[12],-0.976 (inactive)
same,z-score,[13],-3 (inactive)
same,z-score,[14],-1.75 (inactive)
same,composite z-score,[15],0.365
same,z-score,[16],0.792 (inactive)
same,composite z-score,[17],-0.0515
same,composite z-score,[18],0.588
same,composite z-score,[19],0.684
same,composite z-score,[20],0.0242
C[C@@H]1CC[C@H]2C(=O)OC(CN3C(=O)c4ccccc4C3=O)CN2[C@H]1c1ccc(Br)cc1 (stereo not given in full),composite z-score,[1],-0.138
same,composite z-score,[2],1
same,composite z-score,[3],-0.133
same,composite z-score,[4],0.0468
same,composite z-score,[5],0.315
same,composite z-score,[6],0.48
same,composite z-score,[7],-0.429
same,z-score,[8],1.11 (inactive)
same,composite z-score,[9],0.362
same,composite z-score,[10],-0.132
same,composite z-score,[11],0.658
same,z-score,[12],0.341 (inactive)
same,z-score,[13],0.35 (inactive)
same,z-score,[14],-0.338 (inactive)
same,composite z-score,[15],1.38
same,z-score,[16],0.725 (inactive)
same,composite z-score,[17],-0.185
same,composite z-score,[18],-0.263
same,composite z-score,[19],0.361
same,composite z-score,[20],-0.0703
CCOC(=O)CCN1C(=O)[C@H]2[C@H]3[C@H](O)[C@H](O)CC(=NOCC(C)C)[C@@H]3CC[C@H]2C1=O,composite z-score,[1],-0.784
same,composite z-score,[2],1.88
same,composite z-score,[3],-0.234
same,composite z-score,[4],-1.05
same,composite z-score,[5],-0.567
same,composite z-score,[6],-0.849
same,composite z-score,[7],0.296
same,z-score,[8],-0.398 (inactive)
same,composite z-score,[9],-0.595
same,composite z-score,[10],-0.0994
same,composite z-score,[11],0.868
same,z-score,[12],-0.535 (inactive)
same,z-score,[13],-0.219 (inactive)
same,z-score,[14],-0.629 (inactive)
same,composite z-score,[15],-0.953
same,z-score,[16],-0.127 (inactive)
same,composite z-score,[17],-0.0956
same,composite z-score,[18],1.39
same,composite z-score,[19],-0.321
same,composite z-score,[20],0.163
CC(C)(C)N1C(=O)[C@H]2[C@H]3[C@H](O)[C@H](O)CC(=NNC(=O)OCc4ccccc4)[C@@H]3CC[C@H]2C1=O,composite z-score,[1],-0.387
same,composite z-score,[2],0.376
same,composite z-score,[3],-0.136
same,composite z-score,[4],0.64
same,composite z-score,[5],0.447
same,composite z-score,[6],-0.0123
same,composite z-score,[7],0.254
same,z-score,[8],0.674 (inactive)
same,composite z-score,[9],0.278
same,composite z-score,[10],-0.161
same,composite z-score,[11],0.561
same,z-score,[12],-0.668 (inactive)
same,z-score,[13],0.588 (inactive)
same,z-score,[14],9.42 (active)
same,composite z-score,[15],0.883
same,z-score,[16],0.45 (inactive)
same,composite z-score,[17],-0.0824
same,composite z-score,[18],0.457
same,composite z-score,[19],0.586
same,composite z-score,[20],0.172
C[C@@H]1CC[C@H]2C(=O)N3[C@@H](CC[C@@H](C)[C@@H]3c3ccc(Br)cc3)C(=O)N2[C@H]1c1ccc(Br)cc1,composite z-score,[1],-0.241
same,composite z-score,[2],0.318
same,composite z-score,[3],-0.131
same,composite z-score,[4],0.3
same,composite z-score,[5],0.599
same,composite z-score,[6],-0.0193
same,composite z-score,[7],0.354
same,z-score,[8],-0.469 (inactive)
same,composite z-score,[9],0.343
same,composite z-score,[10],-0.173
same,composite z-score,[11],-0.455
same,z-score,[12],-0.275 (inactive)
same,z-score,[13],-4.1 (inactive)
same,z-score,[14],0.805 (inactive)
same,composite z-score,[15],0.241
same,z-score,[16],-0.19 (inactive)
same,composite z-score,[17],-0.0865
same,composite z-score,[18],0.259
same,composite z-score,[19],0.305
same,composite z-score,[20],-0.0987
COc1ccc(COC(=O)NN=C2C[C@@H](O)[C@@H](O)[C@@H]3[C@@H]4C(=O)N([C@@H](C)c5ccccc5)C(=O)[C@@H]4CC[C@@H]23)cc1,composite z-score,[1],-0.513
same,composite z-score,[2],0.419
same,composite z-score,[3],-0.114
same,composite z-score,[4],0.042
same,composite z-score,[5],0.199
same,composite z-score,[6],0.0605
same,composite z-score,[7],-0.38
same,z-score,[8],0.497 (inactive)
same,composite z-score,[9],0.275
same,composite z-score,[10],-0.0994
same,composite z-score,[11],-0.0948
same,z-score,[12],-0.735 (inactive)
same,z-score,[13],0.207 (inactive)
same,z-score,[14],-0.206 (inactive)
same,composite z-score,[15],-0.0022
same,z-score,[16],0.918 (inactive)
same,composite z-score,[17],0.0378
same,composite z-score,[18],0.574
same,composite z-score,[19],0.128
same,composite z-score,[20],-0.103
CO[C@H]1COC(=O)CCC[C@H](C)[C@H](OC)COC(=O)CC=C[C@@H]1C,composite z-score,[1],-0.535
same,composite z-score,[2],1.95
same,composite z-score,[3],-0.142
same,composite z-score,[4],-0.692
same,composite z-score,[5],-0.497
same,composite z-score,[6],-0.441
same,composite z-score,[7],-0.291
same,z-score,[8],-0.948 (inactive)
same,composite z-score,[9],-0.168
same,composite z-score,[10],0.0922
same,composite z-score,[11],1.12
same,z-score,[12],-1.3 (inactive)
same,z-score,[13],-0.654 (inactive)
same,z-score,[14],-1.59 (inactive)
same,composite z-score,[15],-1.88
same,z-score,[16],-0.0243 (inactive)
same,composite z-score,[17],-0.0113
same,composite z-score,[18],1.13
same,composite z-score,[19],-0.398
same,composite z-score,[20],0.0278
CC(C)=CCCC(C)=CCON=C1C[C@@H](O)[C@@H](O)[C@@H]2[C@@H]3C(=O)N([C@@H](C)c4ccccc4)C(=O)[C@@H]3CC[C@@H]12,composite z-score,[1],-0.465
same,composite z-score,[2],-0.0543
same,composite z-score,[3],-0.0493
same,composite z-score,[4],0.374
same,composite z-score,[5],0.449
same,composite z-score,[6],0.137
same,composite z-score,[7],0.661
same,z-score,[8],-0.366 (inactive)
same,composite z-score,[9],0.11
same,composite z-score,[10],-0.249
same,composite z-score,[11],-0.744
same,z-score,[12],-0.208 (inactive)
same,z-score,[13],0.301 (inactive)
same,z-score,[14],-0.362 (inactive)
same,composite z-score,[15],0.676
same,z-score,[16],0.215 (inactive)
same,composite z-score,[17],-0.166
same,composite z-score,[18],0.331
same,composite z-score,[19],0.508
same,composite z-score,[20],-0.111
CC(C)C(=O)N[C@H]1CCCN1C(=O)C=Cc1ccccc1,composite z-score,[1],-0.174
same,composite z-score,[2],0.253
same,composite z-score,[3],-0.0212
same,composite z-score,[4],0.803
same,composite z-score,[5],0.74
same,composite z-score,[6],-0.219
same,composite z-score,[7],0.72
same,z-score,[8],-0.302 (inactive)
same,composite z-score,[9],0.214
same,composite z-score,[10],-0.0319
same,composite z-score,[11],0.876
same,z-score,[12],0.624 (inactive)
same,z-score,[13],0.495 (inactive)
same,z-score,[14],1.02 (inactive)
same,composite z-score,[15],0.0445
same,z-score,[16],0.267 (inactive)
same,composite z-score,[17],-0.0022
same,composite z-score,[18],1.13
same,composite z-score,[19],0.826
same,composite z-score,[20],0.125
CCOC(=O)CCN1C(=O)[C@H]2[C@H]3[C@H](O)[C@H](O)CC(=NNC(=O)OCC)[C@H]3CC[C@H]2C1=O,composite z-score,[1],-0.264
same,composite z-score,[2],0.345
same,composite z-score,[3],-0.162
same,composite z-score,[4],-0.188
same,composite z-score,[5],-0.752
same,composite z-score,[6],0.189
same,composite z-score,[7],0.54
same,z-score,[8],0.115 (inactive)
same,composite z-score,[9],0.0166
same,composite z-score,[10],-0.0237
same,composite z-score,[11],0.0158
same,z-score,[12],0.654 (inactive)
same,z-score,[13],-1.45 (inactive)
same,z-score,[14],0.305 (inactive)
same,composite z-score,[15],0.0756
same,z-score,[16],-0.637 (inactive)
same,composite z-score,[17],-0.139
same,composite z-score,[18],0.412
same,composite z-score,[19],-0.818
same,composite z-score,[20],-0.12
